Measurements: the supplement of paper PMC6522484
± gives the standard deviation of the averaged measurements.

Tests used:
DLD1 [1] = assay: cell viability (CellTiter-Glo) relative to plate median (fraction of plate median); higher = more viable cells; conditions: 5 µM; treatment time 24 h; reporter: 7TFP
In short: (§1)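 Signals from firefly luciferase or CellTiterGlo readouts were normalised well by well to the plate median using webcellHTS2, additively and with no log transformation. They came from colorectal cancer cell lines stably holding lentiviral TCF/Wnt firefly luciferase reporters (7TFP or TCF4/Wnt), treated with library compounds at a final 5 µM for 24 h. The mean of two independent replicates is given.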

HCT116 = assay: as above; conditions: 5 µM; treatment time 24 h; reporter: TCF4/Wnt
In short: as §1

SW480 [2] = assay: as above; conditions: 5 µM; treatment time 24 h; reporter: 7TFP
In short: as §1

DLD1 [3] = assay: TCF/Wnt firefly luciferase reporter signal relative to plate median (fraction of plate median); higher = higher Wnt reporter signal; conditions: 5 µM; treatment time 24 h; reporter: 7TFP
In short: as §1

SW480 [4] = assay: as above; conditions: 5 µM; treatment time 24 h; reporter: 7TFP
In short: as §1

SMILES | cell viability (DLD1 [1]) | cell viability (HCT116) | cell viability (SW480 [2]) | TCF/Wnt firefly luciferase reporter signal (DLD1 [3]) | TCF/Wnt firefly luciferase reporter signal (SW480 [4])
CNC(Cc1c[nH]c2ccccc12)C(=O)O (stereo not given) | 1.06 ± 0.11 | 0.975 ± 0.0057 | 1 ± 0.011 | 1.03 ± 0.13 | 0.98 ± 0.13
C[C@]12CC[C@H](O)C[C@@H]1CC[C@@H]1[C@@H]2CC[C@]2(C)C(=O)CC[C@@H]12 | 0.956 ± 0.038 | 0.9945 ± 0.0078 | 1.01 ± 0.11 | 1.075 ± 0.0071 | 1.01 ± 0.033
